Laboratory results as given in PubChem BioAssay (NCI).
This is part of a sample that, as a whole, favours compounds with a hit. Of some 83,000 tested, about 20% had one in any assay.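 Single-concentration screen, 48 h exposure, 96-well plates. Endpoint: percent growth. Below 10 = active.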 Values without a mark were called inactive. Calls of active or inactive are those of the source.

Key:
Assay in all cases: NCI-60 one-dose screen, 48 h (100 = growth as untreated, 0 = no growth, -100 = all killed)
Settings in all cases: 10 µM unless noted
T-47D breast = system: T-47D breast
BT-549 breast = system: BT-549 breast
MDA-MB-435 melanoma = system: MDA-MB-435 melanoma
SW-620 colon = system: SW-620 colon
MCF7 breast = system: MCF7 breast
HCT-116 colon = system: HCT-116 colon
HCC-2998 colon = system: HCC-2998 colon
KM12 colon = system: KM12 colon

| Compound | growth (T-47D breast) | growth (BT-549 breast) | growth (MDA-MB-435 melanoma) | growth (SW-620 colon) | growth (MCF7 breast) | growth (HCT-116 colon) | growth (HCC-2998 colon) | growth (KM12 colon) |
| --- | --- | --- | --- | --- | --- | --- | --- | --- |
| CCN(CC)CCCN1C(=O)c2c(c(C)c3c(oc4ccc(O)cc43)c2C)C1=O | 87.2% | 96.6% | 93.4% | -37% (active) | 65.8% | -77.9% (active) | 67% | 70.7% |
| O=C(/C=C/c1ccc(Cl)cc1)c1cccc(OCCCOc2cccc(C(=O)/C=C/c3ccc(Cl)cc3)c2)c1 | 78% | 105% | 101% | 98.6% | 21.1% | 26% | 104% | 103% |
| Nc1c(C(=O)Nc2cccc(Cl)c2)sc2nc3c(cc12)CCCC3 | 80.8% | 93.1% | 34.4% | 92.3% | 71.6% | 91.6% | 91.4% | 77.6% |
| CC(C)N1C(=O)/C(=c2\sc3n(c2=O)C2C(NN=3)N(C)C(=O)N2C)c2ccccc21 (configuration not stated) | 64.8% | 72.1% | -21.2% (active) | 29.6% | 21.4% | 51.4% | 78.8% | 44.2% |
| N#C/C(=C\c1cn(Cc2ccccc2)c2ccccc12)C(=O)Nc1ncc(Cc2ccccc2Cl)s1 | -29.3% (active) | 52.8% | -15.1% (active) | 2.61% (active) | 23.8% | 0.288% (active) | 58.4% | 26.4% |
| C=CC(=O)Nc1ccc(Nc2nccc(-c3ccc(N4CCCC4)c(C#N)c3)n2)cc1 | 41.5% | 45.6% | -11.8% (active) | 3% (active) | 9.75% (active) | 24.8% | 31.5% | 14.6% |
| O=C1Nc2c(C(=O)O)cccc2/C1=N/c1n[nH]c(=S)s1 | 68.4% | 116% | 88.4% | 88.1% | 80.8% | 96.2% | 103% | 75.4% |
| NS(=O)(=O)c1ccc(C(=O)NN2C(=O)c3c(Br)c(Br)c(Br)c(Br)c3C2=O)cc1 | 83.1% | 106% | 103% | 101% | 81.4% | 99.7% | 111% | 97.5% |
| O=C(Nc1ccc(Cl)cc1)Oc1c(Cl)c(Cl)c(Cl)c(Cl)c1Cl | 84.3% | 92.6% | 96.5% | 101% | 86% | 89.1% | 107% | 96.6% |
| CS(=O)(=O)Nc1cc(-c2ccc3ncc(C#N)c(Nc4ccc(F)c(Cl)c4)c3c2)cnc1Cl | -13.3% (active) | -14.5% (active) | 2.34% (active) | 5.69% (active) | 4.03% (active) | 4% (active) | 6.92% (active) | 8.82% (active) |
| COc1cc(-c2nc3c(ncc4ccc(=O)n(-c5ccccc5)c43)s2)cc(OC)c1OC | 37.9% | 61.8% | 81% | 89.4% | 55.1% | 79.6% | 85% | 79.3% |
| COc1cc2c(c(OC)c1OC)C(=O)CC(c1cccc(NC(=O)c3ccc(C#N)cc3)c1)O2 (configuration not stated) | 8.42% (active) | 43.7% | 74% | 95.9% | 65.6% | 62% | 101% | 70.9% |
| NC(=O)c1cccc([C@@H]2O[C@H](CO)[C@@H](O)[C@H]2O)c1 | 85.7% | 90.9% | 106% | 24% | 61.8% | 72.7% | 93.9% | 34.7% |
| CCOC(=O)c1c(C)nc2c(c1N)CC(=O)N2Cc1ccc(OC)cc1 | 32.2% | 18.5% | 88.3% | 77.6% | 37.5% | 12.6% | 51.1% | 58% |
